# Source: PubChem BioAssay (NCATS)
# Unmarked numbers belong to inactive results. Calls come from the whole dose curve; as a rule, active = well fitted curve in the direction sought with a large enough effect; inconclusive = small, poorly fitted or top-dose-only effect, or another doubt; inactive = no such curve, though single readings can be large or run the other way.
# Test: qHTS for compounds that reverse cellular toxicity of Amyloid beta (A-beta) peptide in yeast: LOPAC Validation Assay (AID 720559);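 note: plate controls were DMSO for no effect and equimolar ferric chloride plus clioquinol rescue for full effect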
# Settings: yeast expressing A-beta; series mostly up to 46.1 µM; growth rescue, positive = activation: at the top concentration
# How it was run: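 OD600 growth readout after 48 hr at 30 C; A-beta-toxic yeast plus pinned compounds in medium. Normalization: DMSO = negative, equimolar FeCl3 + clioquinol = positive.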
row,Structure (SMILES),"growth rescue, positive = activation"
1,C=C1C[C@@]23CC[C@H]4[C@@](C)(CCC[C@@]4(C)C(=O)O)[C@@H]2CC[C@]1(O)C3,1.22%
2,CCn1c(=O)[nH]c2cc(Cl)c(Cl)cc21,1.19%
3,NC(=Nc1ccccc1)NC(=O)c1nc(Cl)c(N)nc1N,-1.22%
4,CC[C@@H]1Cc2cc(O)ccc2C2=C1c1ccc(O)cc1C[C@H]2CC,-61.4%
5,CCCc1c(OCCCOc2ccc(OCC(=O)O)cc2)ccc(C(C)=O)c1O,-11%
6,CCOC(=O)C12CC1/C(=N/O)c1ccccc1O2 (configuration not stated),-6.86%
7,CC1=C(/C=C/C(C)=C/C=C/C(C)=C\C(=O)O)C(C)(C)CCC1,0.408%
8,N#CC(=C(\N)Sc1ccccc1N)/C(C#N)=C(/N)Sc1ccccc1N,-43.7%
9,CCCC[C@@]1(C2CCCC2)Cc2cc(OCC(=O)O)c(Cl)c(Cl)c2C1=O,-2.67%
10,O=c1cc(O)cc(/C=C/c2ccc(O)c(O)c2)o1,-2.93%
11,COc1cc(/C=C(\C#N)C(=O)Nc2nnc(C(F)(F)F)s2)ccc1OCc1ccc(C(F)(F)F)cc1C(F)(F)F,4.1%
12,CC(=O)O[C@H]1Cc2ccccc2N(C(N)=O)c2ccccc21,-2.27%
13,COc1ccc2c(c1)c(CC(=O)O)c(C)n2C(=O)c1ccccc1,-1.54%
14,Cc1nc2n(c(=O)c1CCN1CCC(c3noc4cc(F)ccc34)CC1)CCCC2O (configuration not stated),18.8%
15,CN1CCC2(CCN3CCc4c(oc5ccccc45)C3C2)N(C)C1=O (configuration not stated),-0.0624%
16,C=CC1(C)CC(=O)C2(O)C(C)(O1)C(OC(C)=O)C(O)C1C(C)(C)CCC(O)C12C (configuration not stated),-6.17%
17,CC(=O)SC1CC2=CC(=O)CC[C@]2(C)C2CC[C@@]3(C)C(CC[C@@]34CCC(=O)O4)C12 (some centres not stated),-7.04%
